Results from PubChem BioAssay (Tox21).
Results filed as inconclusive are left out. Where a call stands in place of a potency, no number is given. Active and inactive are the calls of the source. Calls follow the shape of the dose curve; as a rule, active = well fitted activation curve with a large enough effect in the repeat runs; inconclusive = weak or mixed curves; inactive = flat fitted curve, though single readings scatter.

assay: A CellTox Green Cytotoxicity Assay to monitor cytotoxicity in HEK293 cells - 8 hour (AID 1224884); details: CellTox Green fluorescence; series mostly up to 76.8 µM; also: nearly all actives have a fitted effect of over 35% in size
From the text: National Center for Advancing Translational Sciences [NCATS]
NIH Chemical Genomics Center [NCGC]
U.S. Environmental Protection Agency [EPA]
National Institutes of Environmental Health Sciences [NIEHS]
National Toxicology Program [NTP]
Cell-based models are critical for drug discovery. Determining the natural cytotoxic effects resulting from test compounds is an essential research activity. A CellTox Green Cytotoxicity Assay to monitor cytotoxicity in real time of continues cell culture during 40 hours of the compound treatment was used to screen Tox21 10K library compounds in Hek293 cells. CellTox Green Cytotoxicity Assay is a nonlytic, homogeneous, biofluorescent method to measure cytotoxicity in cell culture after experimental manipulation. The assay system uses a proprietary asymmetric cyanine dye that is excluded from viable cells but preferentially stains the dead cell's DNA. […] Viable cells produce no appreciable increases in fluorescence. Therefore, the fluorescence signal produced by the binding interaction with dead cell DNA is proportional to cytotoxicity.
The mixture of Hek293 cell suspension and reagents were dispensed at 600cells/6 ul/well in 1536-well tissue culture treated black solid bottom plates using a Multidrop dispenser. After the assay plates were incubated at a 37 C/5% CO2 incubator for 5 hours, 23 nL of compounds dissolved in DMSO, positive and negative controls was transferred to the assay plate by a pintool work station. The plates were incubated at 37 C for 40 hours. The fluorescence intensity were measured at 0h, 8h, 16h, 24h, 32h and 40h time points using ViewLux plate reader during compound treatment.

| SMILES | Potency |
| --- | --- |
| Brc1ccc(Oc2ccc(Br)cc2)cc1 | inactive |
| Cc1cc(CC(=O)O)n(C)c1C(=O)c1ccc(Cl)cc1 | inactive |
| CCCOC(=O)NCCCN(C)C | inactive |
| NC(N)=S | inactive |
| COc1ccc([C@@H]2CC(=O)c3c(O)cc(O[C@@H]4O[C@H](CO[C@@H]5O[C@@H](C)[C@H](O)[C@@H](O)[C@H]5O)[C@@H](O)[C@H](O)[C@H]4O)cc3O2)cc1OC | inactive |
| CC[N+](CC)(CC(=O)Nc1c(C)cccc1C)Cc1ccccc1 | inactive |
| C=C(CC(=O)O)C(=O)O | inactive |
| CC(C)(C)NC[C@H](O)COc1nsnc1N1CCOCC1 | inactive |
| CCCCCCCCC(=O)O | inactive |
| Cc1ccc([N+](=O)[O-])cc1N | inactive |
| CCc1cccc(O)c1 | inactive |
| Oc1ccc(Cc2ccccc2O)cc1 | inactive |
| CC(=O)OC/C=C(\C)CCC=C(C)C | inactive |
| O=C1C(N(CO)C(=O)NCO)N(CO)C(=O)N1CO (stereo not given) | inactive |
| CCN(CC)CCNC(=O)c1ccc(N)cc1 | inactive |
| CN=C(NC#N)NCCSCc1nc[nH]c1C | inactive |
| C=CC(C)(C)C | inactive |
| Cc1ccc(Cl)cc1 | inactive |
| NC(=O)NC(N)=O | inactive |
| Cc1ccccc1C=O | inactive |

| SMILES | Potency |
| --- | --- |
| CCn1cc(C(=O)O)c(=O)c2cc3c(cc21)OCO3 | inactive |
| CN1CCCC1=O | inactive |
| NC1CCCCC1N (stereo not given) | inactive |
| Nc1nc(N)c2nc(-c3ccccc3)c(N)nc2n1 | inactive |
| COc1c2ccoc2cc2oc(=O)ccc12 | inactive |
| CC(=O)C(C)C | inactive |
| Cc1cccc(C)c1[N+](=O)[O-] | inactive |
| Cc1ccccc1Cl | inactive |
| CC(=O)Nc1ccc(CC(=O)O)cc1 | inactive |
| CCOC(=O)CC(=O)OCC | inactive |
| CC(=O)OC(C)(C)C1CC=C(C)CC1 (stereo not given) | inactive |
| COC(=O)/C=C\C(=O)OC | inactive |
| C1CCCNCC1 | inactive |
| C=CC(=O)NCOCCCC | inactive |
| O=C1O[C@H]([C@H](O)CO)C(O)=C1O | inactive |
| OCc1ccc(Cl)cc1Cl | inactive |
| CCCCCCCC(=O)O | inactive |
| CC(C=O)Cc1ccc(C(C)(C)C)cc1 (stereo not given) | inactive |
| OC[C@H]1O[C@@H](Oc2ccc(O)cc2)[C@H](O)[C@@H](O)[C@@H]1O | inactive |
| Cc1cc(C)c(O)c(C)c1 | inactive |
